Source: PubChem BioAssay
HT1080 IDH1KD tx – kills HT-1080 cells with IDH1 knockdown; HT-1080 IDH1 knockdown viability, ATP luminescence, 48 h; Potency, µM (doses to about 46.1 µM), for inactives: top-dose activity, negative = toxicity, hits mostly cytotoxic; hit rate 2% among 360,000;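 further: 0% = DMSO wells and -100% = cell-free medium wells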
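IDH1KD HT-1080 cells, 750/well, RPMI + 5% FBS; compound pinned after 2 h settling; 48 h, 37 °C; CellTiter-Glo luminescence; % activity normalised to DMSO and no-cell wells; curves fitted, classed by r2 and efficacy.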
HT1080NT lethal – kills 2HG-producing HT-1080-NT fibrosarcoma cells. HT-1080-NT fibrosarcoma viability, CellTiter-Glo ATP luminescence, 48 h. Potency, µM (highest dose often 46.1 µM), for inactives: at the top dose activity, negative = less viability, usual class: cytotoxic. hit rate 1.6% among 360,000. AID 686970;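 further: NT is the 2HG producing partner of a matched IDH1 knockdown line; 0% = DMSO-treated cells and -100% = media-only wells without cells; nearly all actives have a fitted effect of over 55% in size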
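Toxicity toward the 2HG-producing NT line was scored as %Activity, normalised to DMSO and no-cell wells, from CellTiter-Glo luminescence after 48 hours' treatment.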
KB-3-1 cytotox – KB-3-1 parental cell cytotoxicity; KB-3-1 viability, CellTiter-Glo ATP luminescence, 72 h; Potency, µM (titrated, usually from 46.1 µM), hits mostly cytotoxic; hit rate 1.4% among 400,000; AID 1347075; further: on the % scale 0 is the no-effect control and ±100 the full control effect; nearly all actives have a fitted effect of over 60% in size
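Cytotoxicity in the drug-sensitive parental line KB-3-1 was scored as loss of CellTiter-Glo luminescence following 72 h incubation with compound. Values come from curve fitting of normalized concentration-response data.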
KB-V1 cytotox – kills drug-selected multidrug resistant KB-V1 cells; Potency, µM (series often up to 46.1 µM), usual class: cytotoxic; hit rate 3.4% among 400,000; KB-V1 MDR cells viability, CellTiter-Glo, 72 h; AID 1347076; further: on the % scale 0 is the no-effect control and ±100 the full control effect; nearly all actives have a fitted effect of over 60% in size
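Compound-treated KB-V1 multidrug-resistant cells, 72 h, 37 degrees C; viability by CellTiter-Glo. Fitted qHTS curves give the values.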
ATXN2 expr inh – ATXN2 expression inhibition. Potency, µM (top dose mostly 57 µM), for inactives: at the top dose activity change, negative = inhibition, most hits filed as inhibitors. AID 1745845. hit rate 0.72% among 360,000. HEK-293 ATXN2-luciferase reporter, luminescence, 24 h; further: on the % scale 0 is the no-effect control and ±100 the full control effect; nearly all actives have a fitted effect of over 55% in size
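ATXN2-luciferase reporter cells (luciferase flanked by upstream and downstream ATXN2 gene portions) were treated 24 h at 37 °C with compounds at up to 57 uM. SteadyGlo luminescence gave expression; GF-AFC fluorescence gave viability.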
S2 tox – cell viability loss in ATXN counter-screen; S2 cells (HEK-293 line with an ATXN2-luciferase reporter) viability, CellTiter-Fluor protease fluorescence, 24 h; Potency, µM (series often up to 56.7 µM), usual class: cytotoxic; hit rate 0.49% among 400,000; further: nearly all actives have a fitted effect of over 40% in size
* marks the source's active call; other numbers are inactive results; i = inactive; ? = inconclusive; / = no result given; ! = not confirmed by another sample; [ ] = another dose, or the depositor's remark. Most compounds without a hit are left out; they make up all but 6.2% or so of the library. The call rests on the fitted dose curve; in most records, active means well fitted curve in the direction sought with a large enough effect; inconclusive means small, poorly fitted or top-dose-only effect, or another doubt; inactive means no such curve, though single readings can be large; an effect the other way counts as inactive or inconclusive. Potency means the concentration at half of the fitted maximal effect.

SMILES | HT1080 IDH1KD tx | HT1080NT lethal | KB-3-1 cytotox | KB-V1 cytotox | ATXN2 expr inh | S2 tox
O=C1c2cccc(OCc3ccc(F)cc3)c2CCN1Cc1ccc(F)cc1 | ? | -27.9% | 2.91µM* | 3.26µM* | ? | i
Clc1ccc(-c2csc(=Nc3cccnc3)n2CCCn2ccnc2)cc1Cl | -22.8% | -25.0% | 14.6µM* | 10.3µM* | -34.8% | i
COc1ccc(C2CC(c3ccccc3O)=NN2c2ccccc2)cc1 (centres undefined) | 8.3% | 1.7% | i | i | 19.6% | i
COc1cc(OC)cc(C2=Cc3ccccc3C(CC(C)=O)N2c2ccc(-c3cncnc3)cc2)c1 (centres undefined) | 2.8% | 19.3% | 23.1µM* | ? | 4.2% | i
COc1ccccc1-c1ccnc(-n2ncc(C(=O)NCc3cccnc3)c2C)n1 | / | / | / | / | / | i
CNC(=O)c1ccc(N2C(=S)N(c3cnc(C#N)c(C(F)(F)F)c3)C(=O)C23CCC3)cc1F | / | / | / | / | 13.7µM* | /
NC(=O)CC[C@@H]1NC(=O)[C@H](Cc2ccccc2)NC(=O)[C@H](Cc2ccc(O)cc2)NC(=O)CCSSC[C@@H](C(=O)N2CCC[C@H]2C(=O)N[C@@H](CCCN=C(N)N)C(=O)NCC(N)=O)NC(=O)[C@H](CC(N)=O)NC1=O | / | / | / | / | 5.6% | i
Cc1nn(Cc2ccccc2)c(C)c1NC(=O)c1cc(-c2cccs2)on1 | ? | -2.1% | i | 4.11µM* | -14.8% | i
CCOc1ccc(-c2cn3c(n2)sc2cc(C(=O)NCCc4ccc(OC)c(OC)c4)ccc23)cc1 | / | / | i | i | / | /
O=C(Nc1ccc(Cl)cn1)c1cccc(F)c1 | 8.2µM* | ? | 6.51µM* | 3.66µM* | 36.2% | ?
CCSC(=O)N1c2ccc(OC)cc2C=CC1C#N (centres undefined) | ? | 0.461µM* | 0.651µM* | 0.731µM* | 4.9% | ?
COc1ccccc1CNc1nc(Nc2ccccc2-n2cccn2)c2sccc2n1 | ? | ? | i | ? | 0.0% | 15.8µM*
COc1ccc(-n2cc(-c3ccccc3)[n+]3c2CCCCC3)cc1 | ? | ? | ? | i | ? | i
CCOC(=O)c1ccc(N2C(=O)c3n[nH]c(C)c3C2c2ccccc2)cc1 (centres undefined) | -1.6% | -11.7% | i | 13µM* | 7.8% | i
O=C(Nc1nc(NC(=O)c2ccco2)n(-c2ccccc2)n1)c1ccccc1 | 2.51µM* | 10µM* | 16.4µM* | 4.11µM* | ? | i
CCOC(=O)C(C)Sc1ccc2nnc(-c3ccc(F)cc3)n2n1 (centres undefined) | 9.3% | 18.4% | ? | 14.6µM*! | -16.2% | i
CCOc1ccc(OC(=O)c2c(-c3ccccc3Cl)noc2C)cc1 | / | / | i | i | / | /
O=C(c1cc(COc2ccc3ncccc3c2)on1)N1CCCC1 | 14.6µM* | 20.6µM* | ? | ? | 14.8% | i
CCCCNC(=O)c1ccc2nc(-c3cccs3)c(-c3cccs3)nc2c1 | / | / | i | i | / | /
Cc1cc2cc(CCNC(=O)C(=O)c3c[nH]c4ccccc34)c(=O)[nH]c2cc1C | 13µM* | ? | i | ? | -36.1% | ?
Cc1cc(NC(c2ccc(Cl)cc2)c2ccc3cccnc3c2O)no1 (centres undefined) | ? | ? | ? | ? | 3.16µM* | ?
Cc1ccc(C(=O)c2cn(Cc3ccccc3F)c3cc4c(cc3c2=O)OCO4)cc1 | / | / | i | i | -2.5% | i
CC(C)CN(C(=O)COC(=O)C12CC3CC(CC(C3)C1)C2)c1c(N)n(Cc2ccccc2)c(=O)[nH]c1=O | ? | ? | ? | i | 14.1µM* | 22.4µM*
CSc1nsc(SCC(=O)Nc2ccc(C(C)=O)cc2)n1 | 5.7% | 1.1%[9.24 µM] | i | i | 19.0% | i
Cc1oc(-c2cccc(NC(=O)C3CCCN(C)C3)c2)nc1CNC(=O)c1coc2c1C(=O)CCC2 (centres undefined) | / | / | / | / | / | i
SMILES | HT1080 IDH1KD tx | HT1080NT lethal | KB-3-1 cytotox | KB-V1 cytotox | ATXN2 expr inh | S2 tox
CCC1(C2CCN(Cc3ccccc3Cl)CC2)NC(=O)N(CC2COc3ccccc3O2)C1=O (centres undefined) | / | / | / | / | / | i
O=C(N/N=C/c1ccc(Cl)cc1Cl)c1ccc2nc[nH]c2c1 | 0.7% | -2.5% | i | i | / | i
COc1ccc(NS(=O)(=O)c2ccc(-c3coc(C)n3)cc2)cc1OC | 0.5% | 2.9% | ? | i | -35.9% | i
COc1cccc2cc(C(=O)NCc3ccc(C)cc3)c(=O)oc12 | 16.0% | 5.4% | i | i | 2.4% | i
Cc1ccc(NC(=O)/C=C/c2ccc(S(=O)(=O)N3CCOCC3)cc2)cc1S(=O)(=O)N(C)C | 25.9µM* | ? | ? | i | 28.2µM* | ?
Cc1ccn2c(=O)c(C(=O)NCCc3ccccc3)c(O)nc2c1 | / | / | i | ? | 9.0% | i
CN(C)c1ccc(CNC(=O)CN2C(=O)c3cccnc3Oc3ccc(Cl)cc32)cc1 | / | / | i | i | / | /
O=C(Nc1ncc(Cc2ccc(SC(F)F)cc2)s1)c1ccc(OC(F)F)cc1 | 0.0461µM* | 0.0731µM* | 0.206µM* | 0.326µM* | ? | ?
CSc1ccc(CNC(=O)C2CCCN(S(=O)(=O)N(C)c3ccc(F)cc3)C2)cc1 (centres undefined) | / | / | 16.4µM* | i | / | /
Cc1cccc(C(=O)Nc2ccc(OCc3cc(=O)n4ccc(C)cc4n3)cc2)c1 | / | / | i | i | / | /
CCOc1ccccc1NC(=O)Nc1ccc2nc(N3CCN(C)CC3)cc(C)c2c1 | / | / | i | ? | ? | /
CC(=O)c1ccc(F)c(-c2cc(C)cc3c2OC(CNC(=O)c2cccnc2)C3)c1 (centres undefined) | / | / | / | / | / | i
COc1cccc(Cn2c(NCc3ccc(C)cc3)nc3c2c(=O)n(C)c(=O)n3C)c1 | / | / | i | i | -6.5% | i
CCc1ccc(N2C(=O)CS(=O)(=O)C23C(=O)N(Cc2ccccc2F)c2ccccc23)cc1 (centres undefined) | / | / | i | i | 8.7% | i
COc1ccc(NC(=O)CC2C(=O)N(CCc3ccccc3)C(=S)N2Cc2cccnc2)cc1 (centres undefined) | ? | -27.6% | i | 14.6µM* | ? | ?
COc1cc(C(=O)Nc2ccc(C)cn2)c([N+](=O)[O-])cc1OC | 8.1% | -0.3% | i | i | -18.6% | i
CC(=O)c1ccccc1NS(=O)(=O)c1c(C)nn(-c2ccccc2)c1C | -16.6% | -10.1% | i | 9.2µM* | 2.1% | i
CCSc1ccccc1C(=O)Nc1nc2ccccc2c(=O)[nH]1 | ? | -13.8% | i | 18.4µM* | -2.1%[11.3 µM] | /
CC(=O)c1ccc(Nc2cc(C)nc3ccccc23)cc1 | 11.6µM* | ? | ? | ? | -17.3% | ?
COc1ccc2cc(-c3nc4ccc(C(=O)O)cc4[nH]3)c(=O)oc2c1 | / | / | i | i | ? | /
C=CC(=O)N1C/C(=C/c2ccc(F)cc2)C(=O)/C(=C\c2ccc(F)cc2)C1 | 2.91µM* | ? | ? | i | 5.62µM* | 7.08µM*
